33 molecules from the supplement of paper PMC10811239 can be followed below.

For experiment [1], the system named is LEGO organoid PTCC (PTEN-/-; TP53-/-; CDKN2A-/-; CDKN2B-/-). Put plainly: bioluminescence (viable cell) signal fold change after vs before treatment, normalised to DMSO (ratio); higher = more tumour cell growth / less inhibition. The note with it: 10 µM; treatment time 6 days. On the procedure:
(§1)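 Luc2-labelled iPSC-derived glioblastoma-like organoids (LEGOs, genotypes PT = PTEN-/-;TP53-/-, PTCC = plus CDKN2A/B-/-, PTN = plus NF1-/-) were treated with 10 uM drug for 6 days (applied every other day) at 37 C. Bioluminescence imaging was done before treatment and 2 days after the last dose. BLI signals were normalised to the DMSO control on the same day and then to the pre-treatment signal (N=3).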

Experiment [2] concerns LEGO organoid PTN (PTEN-/-; TP53-/-; NF1-/-). The description is as above. The note with it: 10 µM; treatment time 6 days. Here is the method: as §1

For the molecule `CCC(=O)NCC[C@@H]1CCc2ccc3c(c21)CCO3` [Ramelteon], the bioluminescence in experiment [1] was 1.56; in experiment [2], 2.06.
As to `Cc1cc(NS(=O)(=O)c2ccc(N)cc2)no1` [Sulfamethoxazole], the bioluminescence was 1.56 in experiment [1] and 1.8 in experiment [2].
On the same counts, the results for `Cl.NCC(=O)CCC(=O)O` [5-Aminolevulinic acid hydrochloride] are 2.27 and 1.19.
For the molecule `N[C@H](C(=O)O)[C@H](O)c1ccc(O)c(O)c1` [Droxidopa], the bioluminescence is 2.59 in experiment [1] and 3.13 in experiment [2].
On the same counts, the results for `CCOc1nc2cccc(C(=O)O)c2n1Cc1ccc(-c2ccccc2-c2nn[nH]n2)cc1` [Candesartan] are 1.68 and 2.99.
As for `C[C@@H]1C[C@H]2[C@@H]3CCC4=CC(=O)C=C[C@]4(C)[C@@]3(F)[C@@H](O)C[C@]2(C)[C@@]1(O)C(=O)CO` [Dexamethasone], the bioluminescence in experiment [1] was determined as 1.28; in experiment [2] it was 1.71.
On the same counts, the results for `Oc1c(I)cc(Cl)c2cccnc12` [Clioquinol] are 1.47 and 2.47.
In the case of `C[C@]12CC[C@@H]3c4ccc(O)cc4CC[C@H]3[C@@H]1CC[C@@H]2O` [Estradiol], the bioluminescence in experiment [1] amounted to 0.435; in experiment [2], 1.18.
On the same counts, the results for `Clc1ccc(COC(Cn2ccnc2)c2ccc(Cl)cc2Cl)c(Cl)c1.O=[N+]([O-])O` (stereo unspecified) [Miconazole nitrate] are 0.22 and 1.21.
On the same counts, the results for `Cl.Cc1ccsc1\C(=C\CCN1CCC[C@H](C1)C(O)=O)c1sccc1C` [Tiagabine hydrochloride] are 2.4 and 0.83.
On the same counts, the results for `Cc1ncc([N+](=O)[O-])n1CCO` [Metronidazole] are 0.966 and 1.56.
As for `NC(=O)c1cn(Cc2c(F)cccc2F)nn1` [Rufinamide], the bioluminescence amounted to 2.69 in experiment [1] and 1 in experiment [2].
On the same counts, the results for `CC(C)NCC(O)COc1ccc(CC(N)=O)cc1` (stereo unspecified) [Atenolol] are 0.484 and 0.649.
On the same counts, the results for `CC(=O)N[C@@H](CS)C(=O)O` [Acetylcysteine] are 1.21 and 3.17.
As to `COCCCC/C(=N\OCCN)c1ccc(C(F)(F)F)cc1.O=C(O)/C=C\C(=O)O` [Fluvoxamine maleate], the bioluminescence in experiment [1] was 0.792; in experiment [2] it was 1.47.
Take `CC(=O)[C@H]1CC[C@H]2[C@@H]3CCC4=CC(=O)CC[C@]4(C)[C@H]3CC[C@]12C` [Progesterone]: the bioluminescence came out at 0.682 in experiment [1] and 1.12 in experiment [2].
Regarding `CC(C)(Sc1cc(C(C)(C)C)c(O)c(C(C)(C)C)c1)Sc1cc(C(C)(C)C)c(O)c(C(C)(C)C)c1` [Probucol], the values for the bioluminescence in experiment [1] and in experiment [2] were 0.73 and 0.748, respectively.
`NNC(=O)c1ccncc1` [Isoniazid]: the bioluminescence stood at 0.847 in experiment [1] and 1.06 in experiment [2].
On the same counts, the results for `Cc1ccc(Nc2nccc(N(C)c3ccc4c(C)n(C)nc4c3)n2)cc1S(N)(=O)=O.Cl` [Pazopanib HCl] are 1.41 and 1.02.
For the molecule `CNCCC(Oc1ccc(C(F)(F)F)cc1)c1ccccc1.Cl` (stereo unspecified) [Fluoxetine hydrochloride], the figures for the bioluminescence in experiment [1] and in experiment [2] were 1.74 and 0.924, respectively.
On the same counts, the results for `CC/C(=C(\c1ccccc1)c1ccc(OCCN(C)C)cc1)c1ccccc1` [Tamoxifen] are 0.468 and 0.103.
On the same counts, the results for `CN(C)CCc1c[nH]c2ccc(Cn3cncn3)cc12.O=C(O)c1ccccc1` [Rizatriptan benzoate] are 1.84 and 0.666.
On the same counts, the results for `C[C@H](C(=O)O)c1cccc(C(=O)c2ccccc2)c1` [(S)-(+)-Ketoprofen] are 1.1 and 0.728.
For `CCN(CC)CCNC(=O)c1cc(Cl)c(N)cc1OC` [5-Chloro-2-methoxyprocainamide], the results for the bioluminescence in experiment [1] and in experiment [2] were 0.329 and 1.62, respectively.
As to `CCC1=CC2CN(C1)Cc1c([nH]c3ccccc13)[C@](C(=O)OC)(c1cc3c(cc1OC)N(C)[C@H]1[C@@](O)(C(=O)OC)[C@H](OC(C)=O)[C@]4(CC)C=CCN5CC[C@]31[C@@H]54)C2.O=C(O)[C@H](O)[C@@H](O)C(=O)O.O=C(O)[C@H](O)[C@@H](O)C(=O)O` (stereo partly specified) [Vinorelbine ditartrate], the values for the bioluminescence in experiment [1] and in experiment [2] were 0.445 and 1.54, respectively.
On the same counts, the results for `COc1cccc2c1C(=O)c1c(O)c3c(c(O)c1C2=O)C[C@@](O)(C(=O)CO)C[C@@H]3O[C@H]1C[C@H](N)[C@@H](O)[C@H](C)O1.Cl` [Epirubicin hydrochloride] are 0 and 0.00894.
On the same counts, the results for `COC(=O)N[C@H](C(=O)N[C@@H](Cc1ccccc1)[C@@H](O)CN(Cc1ccc(-c2ccccn2)cc1)NC(=O)[C@@H](NC(=O)OC)C(C)(C)C)C(C)(C)C.O=S(=O)(O)O` [Atazanavir sulfate] are 0.573 and 6.56.
Regarding `COc1cc2c(Nc3ccc(Br)cc3F)ncnc2cc1OCC1CCN(C)CC1` [Vandetanib], the bioluminescence in experiment [1] was determined as 0.918; in experiment [2], 0.168.
With `FC(F)(F)c1ccc(CNc2ccc(Cc3c[nH]c4ncc(Cl)cc34)cn2)cn1` [Pexidartinib], the bioluminescence in experiment [1] was determined as 3.05; in experiment [2], 0.351.
On the same counts, the results for `Cl.O=c1n(CCCN2CCN(c3cccc(Cl)c3)CC2)nc2ccccn12` [Trazodone hydrochloride] are 2.62 and 0.985.
On the same counts, the results for `C[C@H]1C[C@@H]2[C@H]([C@@H](O)C[C@@]3(C)[C@H]2CC[C@]3(O)C(=O)CO)[C@@]2(C)C=CC(=O)C=C12` [Methylprednisolone] are 0.882 and 1.17.
On the same counts, the results for `CSCC[C@@H](N)C(=O)O` [Methionine] are 0.816 and 1.35.
Turning to `CCCCCCCCCCC[C@@H](C[C@@H]1OC(=O)[C@H]1CCCCCC)OC(=O)[C@H](CC(C)C)NC=O` [Orlistat], the bioluminescence in experiment [1] was found to be 0.925; in experiment [2], 1.32.
